Experimental data as given in the supplement of paper PMC6555819.

Experiments:
Experiment in all cases: PBM binding z-score (relative to random genomic background probes); higher = stronger binding; sequences stand for … in GC…GCGATTGACAGCGTAGAATGAAGG
[1] = system: FXR:RXRa (NR concentration 270 nM, RXRa partner concentration 90 nM)
Outline: (§1)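 Binding z-scores take random background probes as their reference. They come from custom Agilent 4×180K protein-binding microarrays incubated 1 h with ligand-free nuclear receptor dimers, with antibodies against each partner (one per run) detecting binding. Scanned fluorescence was regression-normalized.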

[2] = system: LXRa:RXRa (NR concentration 270 nM, RXRa partner concentration 90 nM)
Outline: as §1

[3] = system: LXRa homodimer (NR concentration 270 nM)
Outline: as §1

[4] = system: LXRb:RXRa (NR concentration 270 nM, RXRa partner concentration 90 nM)
Outline: as §1

[5] = system: LXRb homodimer (NR concentration 270 nM)
Outline: as §1

[6] = system: PPARa:RXRa (NR concentration 270 nM, RXRa partner concentration 90 nM)
Outline: as §1

[7] = system: PPARg:RXRa (NR concentration 180 nM, RXRa partner concentration 90 nM)
Outline: as §1

[8] = system: PPARg:RXRa 270nM:90nM, anti-RXR (NR concentration 270 nM, RXRa partner concentration 90 nM)
Outline: as §1

[9] = system: PPARg:RXRa 30nM:10nM, anti-RXR (NR concentration 30 nM, RXRa partner concentration 10 nM)
Outline: as §1

[10] = system: PPARg:RXRa 90nM:30nM, anti-RXR (NR concentration 90 nM, RXRa partner concentration 30 nM)
Outline: as §1

[11] = system: PPARg:RXRa DBDmut IVT, anti-RXR (DBD mutation: RXRa K156A/R161A, NR concentration 270 nM, RXRa partner concentration 90 nM)
Outline: as §1

[12] = system: PPARg:RXRa IVT, anti-PPARg (NR concentration 270 nM, RXRa partner concentration 90 nM)
Outline: as §1

[13] = system: PPARg DBDmut:RXRa IVT, anti-PPARg (DBD mutation: PPARg1 K132A/R137A, NR concentration 270 nM, RXRa partner concentration 90 nM)
Outline: as §1

[14] = system: PPARg DBDmut IVT, anti-PPARg (DBD mutation: PPARg1 K132A/R137A, NR concentration 270 nM)
Outline: as §1

[15] = system: PPARg homodimer (NR concentration 180 nM)
Outline: as §1

[16] = system: PXR:RXRa (NR concentration 270 nM, RXRa partner concentration 90 nM)
Outline: as §1

[17] = system: PXR homodimer (NR concentration 270 nM)
Outline: as §1

[18] = system: RARa:RXR (NR concentration 270 nM, RXRa partner concentration 90 nM)
Outline: as §1

[19] = system: RARa homodimer (NR concentration 270 nM)
Outline: as §1

[20] = system: RARb:RXRa (NR concentration 270 nM, RXRa partner concentration 90 nM)
Outline: as §1

Sequence | PBM binding z-score [1] | PBM binding z-score [2] | PBM binding z-score [3] | PBM binding z-score [4] | PBM binding z-score [5] | PBM binding z-score [6] | PBM binding z-score [7] | PBM binding z-score [8] | PBM binding z-score [9] | PBM binding z-score [10] | PBM binding z-score [11] | PBM binding z-score [12] | PBM binding z-score [13] | PBM binding z-score [14] | PBM binding z-score [15] | PBM binding z-score [16] | PBM binding z-score [17] | PBM binding z-score [18] | PBM binding z-score [19] | PBM binding z-score [20]
GGAAAGAGGGCAAGTTGATAGCAGAGTTTGATGG | 1.6 | 1.58 | 0.345 | 1.25 | 0.718 | 2.15 | 1.14 | 1.59 | 0.606 | 1.04 | 3.57 | 2.18 | 0.748 | -0.108 | 1.67 | 1.29 | 1.23 | 0.849 | 1.34 | 2.93
CCTCGGAGGACAACAGGAGGGCAGAGCTGCCAGA | -0.363 | -0.203 | -0.39 | -0.91 | -0.963 | -0.724 | -0.101 | -1.25 | -1.32 | -1.32 | -0.405 | -0.306 | -2.18 | -1.69 | -0.00297 | -0.394 | -0.631 | -0.517 | -0.328 | 1.73
CCGACTGGGGCATAAGGTTACCATGAGCCAGCCC | 0.192 | 1.36 | -0.247 | 0.153 | -1.3 | 1.9 | 2.48 | 3.24 | 1.36 | 2.8 | 2.64 | 3.31 | -0.794 | -1.56 | 0.331 | 0.16 | -0.667 | 1.16 | 0.564 | 1.55
CGGACTGGGGCAAGGTTACCATAACGCACAGCCA | 0.491 | 1.02 | -0.284 | 1.05 | -0.449 | 2.67 | 4.88 | 4.78 | 2.59 | 4.2 | 4.9 | 5.59 | 0.588 | 0.000804 | 0.759 | 0.516 | -0.28 | 1.03 | -0.565 | 1.67
TCTAGTTGGTCAAAGGTCACACGCTCGAAATGCG | 6.24 | 5.77 | 4.22 | 5.45 | 1.94 | 6.6 | 12 | 10.1 | 12.1 | 11.5 | 3.58 | 6.36 | 0.719 | 1.69 | 5.16 | 6 | 2.22 | 7.76 | 3.91 | 4.97
CCTAGCAGACCAGGGTCACTCAAGCATTTCGCTT | 2.1 | 1.88 | -0.131 | 2.25 | -0.581 | 3.23 | 0.556 | 1.21 | -0.525 | 0.444 | -0.221 | 0.416 | -0.792 | -1.1 | 0.914 | 2.63 | -0.0947 | 3.3 | -0.0324 | 2.32
TCTCGGATGACACGAAGGTCAGAGCTTTCCAGAG | 2.3 | 1.55 | 0.495 | 1.4 | -0.796 | 2.24 | 0.758 | 2.21 | 2.77 | 2.56 | 1.37 | 0.539 | -0.684 | -0.814 | 0.961 | 1.62 | 0.0323 | 2.3 | -0.214 | 2.55
CTCGAAAGGTCGTGCTCAGTTGAGTATACCAAAC | 4.37 | 3.75 | 0.291 | 3.5 | 0.338 | 4.85 | 2.54 | 3.47 | 0.941 | 2.53 | 0.724 | 1.41 | 0.908 | 0.182 | 1.01 | 3.56 | 0.333 | 3.85 | 0.101 | 3.85
ATACCAAGGTGATCGTGAGGTCGTTGAGACTAAC | 1.86 | 1.27 | 0.536 | 0.968 | 0.251 | 1.55 | 0.356 | 0.352 | -0.174 | -0.0872 | 0.478 | 1.15 | 0.272 | -0.217 | 0.626 | 2.93 | 1.28 | 1.91 | 0.197 | 1.39
CCTTACGGGTCATTGACAGGTTATAGCATTTGGA | 5.92 | 4.79 | 1.1 | 3.85 | 0.271 | 5.27 | 3.6 | 4.06 | 1.55 | 2.75 | 2.34 | 2.72 | 0.642 | 0.325 | 2.77 | 3.94 | 0.591 | 4.67 | 0.122 | 3.64
CCTACTGGGCCAAAGGTCATTGTTTCCAATGCTC | 4.79 | 5.08 | 4.83 | 4.72 | 1.37 | 6.74 | 11.7 | 10.6 | 10.6 | 11.3 | 5.12 | 6.92 | 2.88 | 1.37 | 5.48 | 5.37 | 1.86 | 6.23 | 1.11 | 4.16
GGAACGAGGGCATTCGAGTTGATAGAATGGCGAT | 1.44 | 1.37 | -0.262 | 0.195 | -0.719 | 1.27 | 0.965 | 0.758 | 0.0506 | 0.303 | 2.73 | 1.93 | -0.165 | -0.814 | -0.265 | 3.87 | 1.31 | 0.709 | -0.629 | 1.69
ATATGTAGGTTATCGGTTCATTCAGTTTGCGCAT | 1.28 | 1.84 | 1.33 | 1.71 | 1.17 | 3.91 | 5.47 | 5.22 | 2.65 | 4.65 | 7.25 | 7.09 | 4.06 | 4.75 | 2.66 | 3.48 | 11.4 | 1.73 | 1.25 | 1.32
